In ChEMBL document CHEMBL3988442, “University of Dundee, Small-Polar-MMV Screening Library” (2021):
In all, about 48,000 compounds went through this assay and about 13,000 (27%) showed an effect of 50% or more. Some of the results follow.

test system: Wolbachia pipientis; test: Anti-Wolbachia Cell-Based Screen; format: functional; parameters: scale not given: in the data most compounds retested in dose-response had high values; conditions: 5 µM

Structure (SMILES) | Percent Effect [%]
CCc1nc(C2CCCN2Cc2ccno2)no1 (configuration not stated) | 111.3
Cl.Cl.Cn1cnc2c(N3CCCC3)nc(C3CCNCC3)cc21 | -10.47
CC(C)N1C[C@@H]2OCC(=O)N(Cc3ccccc3)[C@@H]2C1 | 4.027
COc1ccccc1CN1CCN(CCN2CCOC2=O)CC1 | -7.896
CC(C)CN1CCC(C(=O)NCCNC(=O)c2ccco2)CC1 | -4.338
NC(=O)c1ccc(C(=O)N2CCCCC2C2OCCO2)cc1 (configuration not stated) | -10.24
Cc1nc[nH]c1CN1CCn2nc(CN3CC[C@H](F)C3)cc2C1 | -2.245
COc1c(CNCC(=O)N2CCN(C)CC2)c(C(C)C)nn1C | 95.67
CCCC(C)C(=O)N1CCC(c2cc(N3CCOCC3)nc(C)n2)CC1 (configuration not stated) | 8.426
CN(C)CCN(Cc1ccc(Cl)cc1)C(=O)c1cnccn1 | -5.634
CC1=Nc2c(c(=O)[nH]n2C(C)C)C(c2ccccc2)S1 (configuration not stated) | 3.045
c1ccc(OCCN2CCC(n3cncn3)CC2)cc1 | 93.12
O=c1c(CN2CCOCC2)coc(O)c1CN1CCOCC1 | 110.9
Cc1scc(C(=O)N2CCC3(CCCN(C)C3=O)C2)c1-c1ccccc1 (configuration not stated) | -11
CNC(=O)CN(C)c1nc(-c2ccncc2)nc2c1CCN(C(C)=O)C2 | -5.976
CC(NC(=O)COc1nc(C(C)(C)C)no1)c1ccco1 (configuration not stated) | 8.75

Structure (SMILES) | Percent Effect [%]
Cc1cc(=O)n2nc(Oc3ccc(C#N)cc3Cl)sc2n1 | 80.29
CCN1CCC(c2nnc(CN3CCCC3)n2C2CC2)CC1 | -1.245
CNc1nc(C(=O)N2CCCC(c3nccn3CC3CCC3)C2)cs1 (configuration not stated) | 4.458
Cc1ccc(S(C)(=O)=O)cc1C(=O)N(C)Cc1ccco1 | 9.899
Cc1nc(CN(C)C(=O)CNC(=O)c2ccc(C#N)cc2)cs1 | 6.778
CNC(=O)[C@H]1C[C@@H]2CN(C(=O)c3cccnc3)C[C@@H]2N1S(C)(=O)=O.O=C(O)C(F)(F)F | 86.97
COCC1CN(Cc2ccncc2)Cc2nnn(CC3CC3)c21.O=C(O)C(F)(F)F.O=C(O)C(F)(F)F (configuration not stated) | -5.053
CC(C)(Oc1ccc(C(N)=O)cc1)C(=O)N(CCC#N)CC1CCCO1 (configuration not stated) | 108.9
Cc1cc(CN2CCCC2c2c(C)nn(C)c2Cl)no1 (configuration not stated) | 7.779
O=C(NCCc1cccs1)[C@H]1CO[C@H]2CCN(C3CCC3)C[C@H]2C1.O=C(O)C(F)(F)F | 119.1
Cc1ccc(-c2noc(CN3CCC(N4CCNC4=O)CC3)n2)cc1 | 76.33
CCc1ccc(CN2CCc3[nH]nc(C(=O)N4CCNC(=O)C4)c3C2)o1 | -23.7
CN(C)Cc1cc(-c2nccn2CCc2cccnc2)ccc1O | -8.952
COCCn1ccnc1C1CCCN(C(=O)CSCC2CC2)C1 (configuration not stated) | -1.205
CC(NCc1cnc(C2CCC2)s1)c1ccc(-n2cccn2)cc1 (configuration not stated) | -14.42
CN1CCCC2(CCN(S(=O)(=O)c3c(Cl)nc4sccn34)C2)C1=O (configuration not stated) | -6.903
